The inhibition is the change of the read-out against control, counted positive when it falls.

Among all 89,000 compounds or so, about 440 (0.49%) were called active. Only a selection was taken, and actives are over-represented in it overall. A number with no mark means an inactive call.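 The calls were made as follows: active = inhibition above the mean inhibition across all screened compounds plus 3 SD (cut at about 11% in these data); inactive = the rest.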

In PubChem BioAssay AID1117264 (The Scripps Research Institute Molecular Screening Center, 2014) one finds inhibition data, which are given here for 90 compounds.

For the test, the target named is RNA-editing ligase 1, mitochondrial (Trypanosoma brucei brucei) (UniProt P86926). Kind of test: T. brucei editing ligase REL1 blockade – biochemical, FRET fluorescence, primary screen (AID 1117264).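 Also: 0% = plate median of test wells and 100% = NSC42067 control.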 The conditions noted are these: TbREL1 RNA ligation, at 9.66 µM, active compounds read high.
Sequence of RNA-editing ligase 1, mitochondrial (Trypanosoma brucei brucei) (P86926 whole entry, looked up): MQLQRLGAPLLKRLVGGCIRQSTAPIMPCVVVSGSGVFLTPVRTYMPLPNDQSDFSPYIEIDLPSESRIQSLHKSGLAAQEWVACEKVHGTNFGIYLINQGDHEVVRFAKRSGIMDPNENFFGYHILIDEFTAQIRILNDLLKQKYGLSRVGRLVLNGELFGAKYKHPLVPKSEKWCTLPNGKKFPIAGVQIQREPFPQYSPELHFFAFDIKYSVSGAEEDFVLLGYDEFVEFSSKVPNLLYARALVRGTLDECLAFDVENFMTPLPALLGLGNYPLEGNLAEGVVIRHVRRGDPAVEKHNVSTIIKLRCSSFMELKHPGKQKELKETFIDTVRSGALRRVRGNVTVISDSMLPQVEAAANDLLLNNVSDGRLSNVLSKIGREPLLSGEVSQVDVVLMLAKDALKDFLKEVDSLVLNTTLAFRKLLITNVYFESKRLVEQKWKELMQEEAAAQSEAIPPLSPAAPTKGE
Regarding `Cc1ccccc1NC(=O)Cn1cc(C(=O)C2CC2)c2ccccc21`, the inhibition is 2.47%. In the case of `Cc1ccccc1N1CCN(C(=O)c2cccnc2)CC1`, the inhibition was -0.77%. Take `CCOc1ccc(NC(=O)CCCCCN2C(=O)[C@@H]3Cc4ccccc4CN3C2=O)cc1`: the inhibition was -0.69%.

Regarding `O=C(Cn1nnc(N2CCCCC2)n1)c1ccc(Cl)c(Cl)c1`, the inhibition is 2.76%.

Regarding `COc1ccc(N2C(=O)c3ccccc3NC2c2ccc(OC)c(CN3CCOCC3)c2)cc1` (stereo not given), the inhibition was 0.23%. In the case of `COC(=O)C(C)Oc1ccc2c(c1)O/C(=C\c1cccc(Br)c1)C2=O` (stereo not given), the inhibition is 1.78%.

As for `CCc1ccc(N(CC(=O)NCc2cccnc2)S(=O)(=O)c2ccccc2)cc1`, the inhibition is -1.98%. Take `CCCOc1cccc(C(=O)Nc2ccccc2C(=O)N2CCN(C)CC2)c1`: the inhibition is 0.64%. The figure for `COCCN(Cc1ccccc1)C(=O)Cc1ccc(S(=O)(=O)N2CCOCC2)s1` is -2.32%. As to `Cc1cc(NS(=O)(=O)c2ccc(NC(=O)CSc3nnc(SCc4ccc(F)cc4)s3)cc2)nc(C)n1`, the inhibition is 1.56%.

Regarding `Cc1ccc(CN(Cc2cccnc2)C(=S)Nc2cccc(Cl)c2C)cc1`, the inhibition is -3.35%. Consider `COC(=O)[C@@]12CCCCC3=C1N(CCC3)C(=O)[C@H]2CC(=O)NCc1cccc2ccccc12`, for which the inhibition is -3.03%. `COc1ccc(NC(=O)C(Br)C(C)C)cc1` (stereo not given): the inhibition was -2.35%. Turning to `NC(=O)COC(=O)c1ccc2c(c1)C(=O)N(Cc1ccco1)C2=O`, the inhibition was -0.09%. In the case of `Cc1sc2ncn(CC(=O)NCCN(C)C)c(=O)c2c1S(=O)(=O)N1CCC(C)CC1`, the inhibition was -1.59%.

On to `COc1ccc(NC(=O)CCN2C(=O)/C(=C/c3ccc4c(c3)OCO4)SC2=S)cc1`, for which the inhibition was -1.87%. `CC1=C(C(=O)N(C)C)C(c2ccccc2OC(F)F)NC(=O)N1` (stereo not given): the inhibition was -1.25%. Regarding `Cc1cc(=O)oc2cc(OCC(=O)Nc3nnc(C4CC4)s3)ccc12`, the inhibition is 4.82%.

In the case of `O=C(CCCCCN1C(=O)C2C3C=CC(C3)C2C1=O)Nc1ccccn1` (stereo not given), the inhibition is -1.93%. Take `CCC1CCCCN1CCCNC(=O)C1CCC(Cn2c(=O)[nH]c3ccccc3c2=O)CC1` (stereo not given): the inhibition is 0.83%. With `CCOC(=O)N1CCN(Cc2nc(Cc3cccc(C(F)(F)F)c3)no2)CC1`, the inhibition was 1.05%. For `Cc1cc(NC(=O)C(C)N2C(=O)c3ccccc3S2(=O)=O)no1` (stereo not given) the value was 3.27%; for `COc1ccc(N2CCN(CCNS(=O)(=O)c3ccc([N+](=O)[O-])cc3)CC2)cc1`, -4.76%. Regarding `Cc1cccc(C)c1NC(=O)C(c1cccc(F)c1)N1CCN(C)CC1` (stereo not given), the inhibition was -2.52%. With `O=[N+]([O-])c1ccc2c(c1)C(O)n1nc(-c3ccccc3)nc1S2` (stereo not given), the inhibition was 5.85%.

On to `CCCCn1nnnc1C(c1ccccc1)N1CCN(c2ccccc2OC)CC1` (stereo not given), for which the inhibition is 0.09%.

Turning to `Cc1ccc(NC(=O)C(C)Sc2nnc(C3CC3)n2C2CC2)cc1S(=O)(=O)N1CCOCC1` (stereo not given), the inhibition was 5.95%. Regarding `COc1ccccc1/C=C/C(=O)OCC(=O)NC1CCCCCC1`, the inhibition is 1.81%. Take `COC(=O)C1=C(C)N(Cc2cccc(C(F)(F)F)c2)C(=NCc2ccccc2)NC1c1ccc(Cl)cc1` (stereo not given): the inhibition was 10.5%. As for `Cc1cccc(NC(=O)CN2CCN(CC(=O)NCC3(N4CCCCC4)CCCCC3)CC2)c1C`, the inhibition was -4.34%. On to `O=c1[nH]c(=O)c2nc3ccccc3nc2[nH]1`, for which the inhibition is -0.15%.

Regarding `Cc1nc(Cl)c(C#N)c2c1CCCC2`, the inhibition was 8.75%. For `Cc1ccc(C(=O)Cc2nnc(C)s2)cc1` the value was -0.4%; for `CCCN(CCC)C(=S)Nc1cc(C(=O)OC)ccc1C(=O)OC`, -1.86%; for `COc1ccc(N2C(=O)CC(Nc3ccc(F)cc3)C2=O)c([N+](=O)[O-])c1` (stereo not given), -1.86%. Take `O=C(CSc1nc(O)c(Cc2ccccc2)c(=O)[nH]1)Nc1nc2c(s1)CCCC2`: the inhibition was -3.09%.

Turning to `CCOC(=O)C1C(c2ccc(O)cc2)NC(=O)NC1(O)C(F)(F)F` (stereo not given), the inhibition is -0.27%.

For `CCOC(=O)c1ccc(NC(=S)N2CCCC2)cc1`, the inhibition is -1.43%. On to `Cc1ccc2c(c1)nnc1nnc(SCC(=O)O)n12`, for which the inhibition is 1.61%. As to `COc1cc(NC(=O)CSC(=S)N2CCCC2)c(OC)cc1Cl`, the inhibition is 6.87%. For `COc1cccc(CNC(=O)CNS(=O)(=O)c2ccc3nc(C)sc3c2)c1OC` the value was -4.98%; for `O=C1CC(N2CCN(C(c3ccccc3)c3ccccc3)CC2)C(=O)N1` (stereo not given), 4.81%. As to `O=C(Nn1cc(C(=O)N2CCN(c3ccccc3F)CC2)c2ccccc2c1=O)c1cnccn1`, the inhibition was 12.8% (active). Consider `O=C(CSc1nnc(COc2ccccc2)n1Cc1ccco1)c1ccc2ccccc2c1`, for which the inhibition is 2.5%.

With `CCCCCn1c(=O)[nH]c2cc(C(=O)NCCCN3CCCCC3C)ccc2c1=O` (stereo not given), the inhibition was 11.5% (active). Regarding `O=C(CSc1nc2ccccc2nc1N1CCCCC1)N1CCN(S(=O)(=O)c2cccc([N+](=O)[O-])c2)CC1`, the inhibition was -1.26%.

Take `N/C(=N\OC(=O)Cc1ccc([N+](=O)[O-])cc1)c1ccccn1`: the inhibition was 5.64%.

In the case of `CC(C)Cn1c(N)c(C(=O)NCc2cccs2)c2nc3ccccc3nc21`, the inhibition is 44% (active). Take `Cc1cccc(N2CCN(C(c3ccccc3)c3nnnn3CC3CCCO3)CC2)c1C` (stereo not given): the inhibition was -2.64%. The figure for `O=C(Nc1nc(-c2ccco2)c(-c2ccco2)s1)c1ccco1` is 51.5% (active). Regarding `CCNC(=O)N1CCCC(C(=O)c2ccc(-c3ccccc3)cc2)C1` (stereo not given), the inhibition is -3.04%. The figure for `Cc1ccc(NC(=O)Cn2cccc2C2=NC(c3ccccc3)CO2)c(C)c1` (stereo not given) is -0.96%. In the case of `O=C(Nc1cccnc1)c1cccc(S(=O)(=O)N2CCCC2)c1`, the inhibition was 3.63%.

As to `CC(C)(C)C1C/C(=C/c2ccco2)C(=O)/C(=C/c2ccco2)C1` (stereo not given), the inhibition is 32.6% (active). Consider `Cc1nc2ccc(C(=O)N3CCN(C(=O)C(C)(C)C)CC3)cc2n1C1CCCC1`, for which the inhibition was -0.3%. Turning to `COc1cc(NC(=O)C2CCCN(S(=O)(=O)c3ccc(C(C)(C)C)cc3)C2)cc(OC)c1` (stereo not given), the inhibition is 5.8%. In the case of `CC1CCCCN1C(=O)Cn1c(=O)oc2cc(S(=O)(=O)N3CCCCC3)ccc21` (stereo not given), the inhibition is -1.44%. Take `COc1cccc(CNC(=O)C2CCCN(c3ncnc4c3nc3n4CCCCC3)C2)c1` (stereo not given): the inhibition is 0.12%. For `O=C(Nc1cccc(F)c1)NC1CCCc2ccccc21` (stereo not given) the value was 4.99%; for `Cc1cccc(NC(=S)NC23CN4CN(CN(C4)C2)C3)c1`, -3.73%; for `CCCn1c(CCNc2nc(-c3ccc(OC)cc3)cs2)nc2ccccc21`, 1.63%. Turning to `Cc1ccc(Cn2c(C)c(C(=O)NCc3ccccc3C(F)(F)F)sc2=O)cc1`, the inhibition was 0.6%. Consider `COc1cccc(NC(=O)CN(C)C(=O)CSCc2nc3scc(-c4cccs4)c3c(=O)[nH]2)c1`, for which the inhibition is -0.31%. With `Cc1cc(NC(=O)CN2C(=O)NC(C)(CCc3ccccc3)C2=O)no1` (stereo not given), the inhibition was 0.2%. `CC(C)Cc1nnc(NC(=O)CN2C(=O)NC3(CCCCC3)C2=O)s1`: the inhibition is 4.69%.

As to `O=C(O)c1ccc(S(=O)(=O)N2CCOCC2)o1`, the inhibition was 0.79%.

In the case of `Fc1cc(Br)ccc1NC(=S)Nc1cccnc1`, the inhibition is -1.64%.

Consider `COc1cc(-c2nnc(NC(=O)C3=COCCO3)o2)cc(OC)c1OC`, for which the inhibition is 1.27%.

For the compound `CSCCC(NC(=O)COc1ccccc1)C(=O)Nc1ccc(C)cc1` (stereo not given), the inhibition is -0.75%. For the compound `COc1ccc(N(Cc2ccc(N(C)C)cc2)C(=O)c2ccc(S(C)(=O)=O)cc2)cc1`, the inhibition is -9.41%.

`O=C(NCc1ccccc1)C1c2ccccc2OCC(=O)N1C1CC1` (stereo not given): the inhibition is 4.12%. `O=C(Nc1n[nH]c(C(F)(F)F)n1)c1cccs1`: the inhibition was 0.59%.

As to `S=C(NCc1ccco1)NCc1ccccc1Cl`, the inhibition was -2.97%. For `CN(CC(=O)Nc1ccccc1[N+](=O)[O-])Cc1ccc(Br)cc1`, the inhibition is 1.93%. The figure for `O=C(NCc1ccccc1)C1CCN(C(=O)Cc2ccccc2)CC1` is 0.8%. In the case of `Cc1ccnc(NC(=O)c2ccco2)n1`, the inhibition is 2%.

As for `O=C(Nc1ccccc1N1CCN(C(=O)c2ccccc2)CC1)c1ccco1`, the inhibition was -1.42%.

As for `COc1cccc(CNC(=O)COC(=O)CN2C(=O)NC3(CCCCC3C)C2=O)c1` (stereo not given), the inhibition is 1.52%. The figure for `O=C(COC(=O)CNS(=O)(=O)c1ccccc1)NC12CC3CC(CC(C3)C1)C2` is -1.46%; for `CCC(C)NCC(=O)Nc1ccc([N+](=O)[O-])cc1C(=O)Nc1ccccc1F` (stereo not given) it is 1.57%; for `N#Cc1ccc(C2N=C(c3ccccc3)NO2)cc1` (stereo not given) it is 9.48%. `CC(=O)N(CN1C(=O)C2C3C=CC(C3)C2C1=O)c1cccc(Cl)c1` (stereo not given): the inhibition is -2.46%.

Turning to `Cn1ccnc1SCC(=O)Nc1ccc2c(c1)OCCO2`, the inhibition is 2.46%. For the compound `CC1CCN(C(=O)COC(=O)c2cc(S(=O)(=O)N3CCOCC3)ccc2Cl)CC1`, the inhibition is -2.18%.

On to `COc1ccc(S(=O)(=O)N2CCOCC2)cc1NC(=O)CC1CC2CCC1C2` (stereo not given), for which the inhibition is -2.41%.

Consider `Cc1ccccc1NC(=S)N(CCCN1CCOCC1)Cc1cccs1`, for which the inhibition is -3.36%. Regarding `COc1ccc(OC)c(NC(=O)c2cccc(S(=O)(=O)N3CCN(C(C)=O)CC3)c2)c1`, the inhibition was -0.85%.

For `COc1ccccc1NC(=S)N1CCN(C(c2ccccc2)c2ccccc2)CC1`, the inhibition was -6.34%.

`CCNc1nc(Oc2ccc(C(=O)OC)cc2)nc(N2CCOCC2)n1`: the inhibition was 3.37%. For the compound `Cc1cc(=O)[nH]c(SCC(=O)Nc2ccc(Cl)cc2C)n1`, the inhibition was 6.53%.
